Reference: PubChem BioAssay AID602449 (Sanford-Burnham Center for Chemical Genomics, 2012)
Out of some 360,000 compounds screened, about 5,000 (1.4%) were called active. The sample holds actives, similar compounds and a random draw of the others, so the mix is not that of the screen.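 The calls were made as follows: active = inhibition of 50% or more, scaled per plate between neutral and stimulator controls; inactive = the rest.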

Assay: blockers of Ca2+-induced mitochondrial swelling – biochemical, isolated mouse mitochondria, absorbance, primary screen (AID 602449);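 also: 0% = DMSO wells given calcium and 100% = 1 mM EGTA wells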
Settings: 30 min, at 10 µM, hits give high values
With `O=C(Oc1ccccc1Cl)c1ccc(N2CCOCC2)c([N+](=O)[O-])c1` the inhibition was 9.1% (inactive). With `O=C1c2ccccc2S(=O)(=O)N1Cc1c(F)cccc1Cl` the inhibition was -0.3% (inactive). In the case of `Cc1cc(C)c(NC(=O)c2oc3ccccc3c2COc2ccccc2)c(C)c1`, the inhibition is reported as 1.5% (inactive). In the case of `c1ccc(CSCCc2ccncc2)cc1`, the inhibition is reported as 4% (inactive). For `Cn1c(=O)c2cc(NC(=O)NCCc3cccs3)ccc2n1Cc1cccc(C(F)(F)F)c1`, the inhibition was 3.3% (inactive). In the case of `CCOC(=O)C1=C(CC)Nc2ccccc2N=C1N`, the inhibition is reported as 1.2% (inactive). For `C=CCN(N=Nc1cccc([N+](=O)[O-])c1)c1cccc([N+](=O)[O-])c1`, the inhibition was 2.6% (inactive). In the case of `Cc1csc(NC(=O)CSc2nnc(-c3cccnc3)o2)n1`, the inhibition is reported as -0.1% (inactive). For `Cc1cc(C)n2nc(C(=O)OCC(=O)N(CCC#N)c3ccc(F)cc3)nc2n1`, the inhibition was -0.4% (inactive). For `CCN(CC(=O)Nc1c(F)cccc1F)C(=O)c1cnc(C)cn1`, the inhibition was 1.7% (inactive). In the case of `CCc1nc2c(OCc3ccc(C(F)(F)F)cc3)cccn2c1N(C)C(=O)CC(C)C`, the inhibition is reported as 0.1% (inactive). In the case of `CCCCOc1ccc(CSC(=N)N)cc1[N+](=O)[O-]`, the inhibition is reported as 112% (active). With `CSc1ccc(/C=N/NC(=O)c2cccc(Cl)c2)cc1` the inhibition was 3% (inactive). For `CCCCOC(=O)CNc1nnc(SCC(=O)OCC)[nH]c1=O`, the inhibition was 77.3% (active). For `COc1cc(NC(=S)NCc2ccc(S(N)(=O)=O)cc2)cc(OC)c1`, the inhibition was -1% (inactive). With `O=c1c2ccccc2nc2n1C(CSc1ccc(Cl)cc1)CN2` (stereo unspecified) the inhibition was -1.7% (inactive). For `CN1CCC(N(C)C(=O)c2ccc(Cl)c(S(=O)(=O)Nc3ccc(Cl)cc3)c2)CC1`, the inhibition was -0.7% (inactive). For `Cc1ccc(S(=O)(=O)N(CC(=O)Nc2cccc([N+](=O)[O-])c2)Cc2ccc(Cl)cc2)cc1`, the inhibition was 80.3% (active). For `CN(CC(=O)Nc1ccc(OC(F)(F)F)cc1)C(=O)C1CCC1`, the inhibition was -0.8% (inactive). In the case of `CCCNC(=O)NCc1ccc(N2CCCC2=O)cc1`, the inhibition is reported as 2.2% (inactive). With `Fc1cc(Br)ccc1NC(=S)Nc1cccnc1` the inhibition was 12.7% (inactive). For `Cc1ccc(C(=O)NCC(=O)NCc2cc(=O)n(C)c(=O)n2C)cc1`, the inhibition was -1.3% (inactive). With `CC(Sc1nnc(C2CC2)n1C1CC1)C(=O)Nc1ccc(C(N)=O)cc1` (stereo unspecified) the inhibition was 0.5% (inactive). In the case of `Cc1ccc2c(c1)C1CN(C)CCC1N2S(=O)(=O)c1ccc(Oc2ccc([N+](=O)[O-])cc2)cc1` (stereo unspecified), the inhibition is reported as 83.1% (active). For `CCCS(=O)(=O)N1CCCC(C(=O)NCCN2CCCCC2C)C1` (stereo unspecified), the inhibition was -1.3% (inactive). In the case of `CCN(CC)CCNCC(=O)Nc1ccc(Oc2ccccc2)cc1`, the inhibition is reported as 1.8% (inactive). For `O=S1(=O)CC(NCc2ccccc2)C(Nc2ccc(Cl)cc2)C1` (stereo unspecified), the inhibition was -0.2% (inactive). In the case of `CCCOc1ccc(C(=O)C(CCC(CNCC)C(=O)c2ccc(OCCC)cc2)CNCC)cc1` (stereo unspecified), the inhibition is reported as 73.6% (active). In the case of `COc1ccc(C(=O)O)cc1S(=O)(=O)NC1CCN(Cc2ccccc2)CC1`, the inhibition is reported as -1% (inactive). With `Cc1cc(C(=O)CSc2nc(N)cc(=O)[nH]2)c(C)n1Cc1ccco1` the inhibition was 64.3% (active). For `Cc1nc(C)c2c(c1C(F)(F)F)-c1ccccc1C2(F)F`, the inhibition was -0.4% (inactive). In the case of `Cc1ccc(C(CNC(=O)Nc2ccccc2)N2CCN(C)CC2)cc1` (stereo unspecified), the inhibition is reported as 2% (inactive). For `COc1cccc(C(=O)Nc2nnc(S(=O)(=O)N3CCOCC3)s2)c1`, the inhibition was -1% (inactive). In the case of `O=C(CSc1nc(-c2ccccc2)cs1)Nc1cccc([N+](=O)[O-])c1`, the inhibition is reported as 93% (active). For `N#CCCN(C(=O)Nc1ccc(Cl)c(Cl)c1)C1CCCCC1`, the inhibition was 20.5% (inactive). With `O=C(Nc1ccc(OC(F)(F)F)cc1)c1ccc2c(c1)no[n+]2[O-]` the inhibition was 82.5% (active). In the case of `O=c1c2ccccc2nc2n1C(CSCc1ccccc1)CS2` (stereo unspecified), the inhibition is reported as 52.1% (active). In the case of `CCCCN1C(N)=NC[C@@H]1Cc1ccccc1`, the inhibition is reported as -0.6% (inactive). For `CCOC(=O)c1c(NC(=O)CSc2cn(CC)c3ccccc23)sc2c1CCC2`, the inhibition was 59.8% (active). With `NC(=O)Cn1c(=O)oc2ccccc21` the inhibition was -0.1% (inactive). With `C=CC[n+]1c(-c2ccc(C)cc2)csc1NNC(=O)Nc1ccccc1` the inhibition was 86.7% (active). With `Cc1ccccc1C(=O)NC(=S)NC1CC1` the inhibition was 1.7% (inactive). With `COc1ccc(NC(=O)C(c2ccncc2)n2c(=O)c(-c3cc4ccccc4[nH]3)nc3ccccc32)cc1` (stereo unspecified) the inhibition was 4.2% (inactive). With `COc1cccc(C(C(=O)NC2CCCC2)N(C(=O)c2ccco2)c2cccc(C(C)=O)c2)c1OC` (stereo unspecified) the inhibition was -2.4% (inactive). In the case of `COC(=O)c1scc(C)c1NC(=O)CSc1ccc(Cl)cc1`, the inhibition is reported as 3.3% (inactive). With `Cc1cccc(NC(=S)N(CCN(C)C)C(C)c2ccco2)c1` (stereo unspecified) the inhibition was -2.1% (inactive). For `Cc1ccc(C)c(NC(=O)COC(=O)c2nn(C)c(=O)c3ccccc23)c1`, the inhibition was 1.4% (inactive). With `S=C(Nc1cccc(Cl)c1)Nc1ccc2cn[nH]c2c1` the inhibition was 55% (active). With `N=c1n(Cc2ccc(Cl)cc2)c2ccccc2n1CC(O)c1ccco1` (stereo unspecified) the inhibition was 83.7% (active). With `O=[N+]([O-])c1cccc(S(=O)(=O)N2CCCCCC2)c1` the inhibition was -1% (inactive). With `CC(CNc1ccc([N+](=O)[O-])cc1)NC(=O)c1ccccc1Br` (stereo unspecified) the inhibition was 0% (inactive). In the case of `O=C(CCC(=O)N1CCCC1)Nc1ccc([N+](=O)[O-])cc1`, the inhibition is reported as -1.4% (inactive). In the case of `COc1cccc(/C=C(/CC(=O)Nc2ccc(N3CCOCC3)cc2)c2nc3ccccc3s2)c1`, the inhibition is reported as -0.3% (inactive). In the case of `CN(c1ccccc1)S(=O)(=O)c1ccc(Cl)c(C(=O)OCC(N)=O)c1`, the inhibition is reported as 1.9% (inactive). With `Cc1ccccc1N1CC(C(=O)Nc2nnc(SCCC3OCCO3)s2)CC1=O` (stereo unspecified) the inhibition was -2.6% (inactive). In the case of `CC(=O)Nc1ccc(CC#N)cc1`, the inhibition is reported as 2.1% (inactive). With `COCCN(C(=O)CCC(=O)Nc1nccs1)C(C(=O)NC(C)(C)C)c1ccc(Cl)cc1` (stereo unspecified) the inhibition was 0.1% (inactive). With `CC(NC(=S)Nc1ccccc1)C(c1cccs1)N1CCOCC1` (stereo unspecified) the inhibition was 0.1% (inactive). For `Cc1c(C(=O)OC(C)C)sc(NC(=O)c2cccnc2)c1C#N`, the inhibition was 67.6% (active). With `COc1ccc(NS(=O)(=O)c2cc(NC(=O)COc3ccccc3F)ccc2OC)cc1` the inhibition was 0.8% (inactive). For `COC(=O)c1sccc1NS(=O)(=O)c1ccc(F)cc1F`, the inhibition was 1.6% (inactive). For `COc1cc(OC)cc(C(=O)Nc2nnc(SCC(=O)NCC3CCCO3)s2)c1` (stereo unspecified), the inhibition was -0.7% (inactive). For `CC(C)(C)c1ccc(S(=O)(=O)N2CCN(C(=O)c3ccc4c(c3)C(=O)N(Cc3ccncc3)C4=O)CC2)cc1`, the inhibition was 32.6% (inactive). In the case of `COC(C[C@H](O)CC(=O)COCc1ccccc1)OC`, the inhibition is reported as -0.4% (inactive). With `CCCc1nc(N)nc2c1C(=O)CC(C)(C)C2` the inhibition was -2.5% (inactive). With `CC(=O)c1cccc(NC(=O)[C@@H](NC(N)=O)C(C)C)c1` the inhibition was 0.5% (inactive). In the case of `COC(=O)c1cccc(-n2[nH]nnc2=S)c1`, the inhibition is reported as 0.4% (inactive). With `COc1ccc(/C=C2/SC(=O)N(CCCCCC(=O)Nc3ccccc3C(=O)O)C2=S)cc1` the inhibition was 60% (active). For `O=C(CCN1C(=O)/C(=C/c2cccs2)SC1=S)NNC(=O)c1cccc(O)c1`, the inhibition was 67.7% (active). For `O=C(NCCCc1ccccc1)C1CCC(CNc2c(N3CCCCC3)c(=O)c2=O)CC1` (stereo unspecified), the inhibition was 0.1% (inactive). For `CCc1cccc(CC)c1NC(=O)COc1ccccc1C(=O)c1cc(C#N)c(=O)n(C2CCCCC2)c1`, the inhibition was 1% (inactive). In the case of `CC[C@H]1OC(=O)[C@H](C)[C@@H](O[C@H]2C[C@@](C)(OC)[C@@H](O)[C@H](C)O2)[C@H](C)[C@@H](O[C@@H]2O[C@H](C)C[C@H](N(C)C)[C@H]2O)[C@](C)(O)C[C@@H](C)[C@@H]2N[C@@H](COCCOC)O[C@H]([C@H]2C)[C@]1(C)O`, the inhibition is reported as -2.3% (inactive). With `COc1ccc(C2=NS(=O)(=O)N(C)C(C(=O)NC(C)c3ccccc3)=C2)cc1` (stereo unspecified) the inhibition was -1.4% (inactive). In the case of `COc1ccc(C(=O)NCc2nnc(SCC(=O)Nc3cccc(OC)c3)o2)cc1`, the inhibition is reported as -0.9% (inactive). In the case of `CCOC(=O)CNC(=O)/C=C/c1c(Cl)cccc1Cl`, the inhibition is reported as 0.6% (inactive). With `COCCNC(=O)Nc1ccc2nc(-c3ccco3)c(-c3ccco3)nc2c1` the inhibition was 0.5% (inactive). For `c1ccc(-c2cn3c(n2)CCc2ccc4cccnc4c2-3)cc1`, the inhibition was -2% (inactive). In the case of `CC(C)=CC(=O)Nc1nnc(-c2ccc(F)cc2)s1`, the inhibition is reported as -0.8% (inactive). In the case of `CC(C)=C1SC(N2CCN(c3ccc(C)c(Cl)c3)CC2)=NC1=O`, the inhibition is reported as 2.6% (inactive). For `CCC(C(=O)NC(C)(C)C)n1c(-c2ccccc2)nc2ccccc21` (stereo unspecified), the inhibition was 1.2% (inactive). With `CCC(C)NC(=O)c1ccccc1NC(=O)c1ccccc1N(C)S(C)(=O)=O` (stereo unspecified) the inhibition was 0.4% (inactive). With `Cc1ccoc1C(=O)Nc1cccc(Oc2ccccc2)c1` the inhibition was -0.1% (inactive). With `CCc1c(C)sc(NC(=O)c2cccs2)c1C(N)=O` the inhibition was -0.6% (inactive). For `COc1cc(C(=O)NCC(=O)N2CC=C(c3ccccc3)CC2)cc(OC)c1OC`, the inhibition was 0% (inactive). For `COc1ccc(S(=O)(=O)N2CCC(C(=O)NCCC(=O)Nc3ccccc3OC)CC2)cc1`, the inhibition was 1% (inactive). In the case of `Cc1ccc(C(=O)NC2CCN(C(=O)Nc3ccc(F)cc3)CC2)cc1`, the inhibition is reported as -0.9% (inactive). With `COc1ccc(Cn2c(=O)sc3ccccc32)cc1OC` the inhibition was 72.6% (active). With `CC(=O)c1c(C)[nH]c(C(=O)COC(=O)CCOc2ccc(C)cc2)c1C` the inhibition was -2.4% (inactive). With `O=[N+]([O-])c1ccc(N=NNc2ccc([N+](=O)[O-])cc2)cc1` the inhibition was 21.4% (inactive). For `COc1ccc(CN2CCOC2=O)cc1OC`, the inhibition was 0.9% (inactive). With `CC(C)c1ccc(NC(=O)NC2CCCCC2)cc1` the inhibition was 0.2% (inactive).
